Reference: PubChem BioAssay AID1159580 (chemical genetic matrix, 2015)
Among all 5,500 compounds or so, about 2,000 (36%) were called active. Inconclusive results (about 18%) are left out. Cut-off read from the data, not from the text of the source: active = normalized growth mostly below about 0.91 (no sharp cut-off); inconclusive = no clear call, values can overlap the other calls; inactive = mostly above about 0.92. The list shows a part of the results.

Assay: chemical genetic growth profiling, strain panel (AID 1159580);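 note: tested at 20 µM; growth read once vehicle control cultures reached saturation at 30 °C; 1 = growth at the plate median or of vehicle wells; lower values mean less growth of the strain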
Conditions: growth OD

Measured: normalized growth

C=C[C@H]1CN2CC[C@H]1C[C@@H]2[C@H](O)c1ccnc2ccccc12
inactive: S. cerevisiae deletion strains, locus YKL009W, strain mrt4, active compounds read low 0.976 | S. cerevisiae deletion strains, locus YKL068W, active compounds read low 0.979 | S. cerevisiae deletion strains, locus YKL085W, strain MDH1 (second series), active compounds read low 0.972 | S. cerevisiae deletion strains, locus YKL085W, strain MDH1, active compounds read low 0.972 | S. cerevisiae deletion strains, locus YKL160W, strain elf1, active compounds read low 0.991 | S. cerevisiae deletion strains, locus YKL190W, strain CNB1, active compounds read low 0.99 | S. cerevisiae deletion strains, locus YKR001C, strain vps1, active compounds read low 0.997 | S. cerevisiae deletion strains, locus YKR026C, strain gcn3, active compounds read low 0.991 | S. cerevisiae deletion strains, locus YKR091W, strain srl3, active compounds read low 0.979 | S. cerevisiae deletion strains, locus YLL001W, strain dnm1, active compounds read low 0.989 | S. cerevisiae deletion strains, locus YLL026W, active compounds read low 0.995 | S. cerevisiae deletion strains, locus YLL041C, strain sdh2, active compounds read low 0.987 | S. cerevisiae deletion strains, locus YLR027C, strain aat2, active compounds read low 0.992 | S. cerevisiae deletion strains, locus YLR039C, strain RIC1, active compounds read low 0.98 | S. cerevisiae deletion strains, locus YLR058C, strain SHM2, active compounds read low 0.992 | S. cerevisiae deletion strains, locus YLR102C, strain apc9, active compounds read low 0.988 | S. cerevisiae deletion strains, locus YLR113W, strain HOG1, active compounds read low 0.967 | S. cerevisiae deletion strains, locus YLR221C, strain rsa3, active compounds read low 1.02 | S. cerevisiae deletion strains, locus YLR258W, strain gsy2, active compounds read low 0.991 | S. cerevisiae deletion strains, locus YLR262C, strain YPT6 (second series), active compounds read low 1.01 | S. cerevisiae deletion strains, locus YLR262C, strain YPT6, active compounds read low 0.983 | S. cerevisiae deletion strains, locus YLR268W, strain sec22, active compounds read low 0.937 | S. cerevisiae deletion strains, locus YLR320W, strain mms22, active compounds read low 0.998 | S. cerevisiae deletion strains, locus YLR330W, strain CHS5, active compounds read low 0.986 | S. cerevisiae deletion strains, locus YLR342W, strain FKS1 (second series), active compounds read low 1.11 | S. cerevisiae deletion strains, locus YLR342W, strain FKS1, active compounds read low 0.984 | S. cerevisiae deletion strains, locus YLR357W, strain rsc2, active compounds read low 0.976 | S. cerevisiae deletion strains, locus YLR370C, strain arc18, active compounds read low 0.994 | S. cerevisiae deletion strains, locus YLR371W, strain rom2, active compounds read low 0.977 | S. cerevisiae deletion strains, locus YLR384C, strain iki3, active compounds read low 0.995 | S. cerevisiae deletion strains, locus YLR418C, strain cdc73, active compounds read low 0.982 | S. cerevisiae deletion strains, locus YML016C, strain PPZ1, active compounds read low 0.999 | S. cerevisiae deletion strains, locus YML032C, strain rad52, active compounds read low 0.968 | S. cerevisiae deletion strains, locus YML120C, strain ndi1, active compounds read low 1.01 | S. cerevisiae deletion strains, locus YML124C, strain tub3, active compounds read low 0.986 | S. cerevisiae deletion strains, locus YMR058W, strain fet3, active compounds read low 0.982 | S. cerevisiae deletion strains, locus YMR078C, strain ctf18, active compounds read low 0.983 | S. cerevisiae deletion strains, locus YMR125W, strain sto1, active compounds read low 0.977 | S. cerevisiae deletion strains, locus YMR129W, active compounds read low 0.988 | S. cerevisiae deletion strains, locus YMR205C, strain PFK2, active compounds read low 0.988 | S. cerevisiae deletion strains, locus YMR223W, strain ubp8, active compounds read low 1.01 | S. cerevisiae deletion strains, locus YMR231W, strain pep5, active compounds read low 0.979 | S. cerevisiae deletion strains, locus YMR263W, strain SAP30, active compounds read low 0.989 | S. cerevisiae deletion strains, locus YMR307W, strain GAS1, active compounds read low 1.09 | S. cerevisiae deletion strains, locus YNL067W, strain RPL9B, active compounds read low 0.977 | S. cerevisiae deletion strains, locus YNL071W, strain lat1, active compounds read low 0.988 | S. cerevisiae deletion strains, locus YNL128W, strain TEP1, active compounds read low 0.982 | S. cerevisiae deletion strains, locus YNL153C, strain GIM3, active compounds read low 0.991 | S. cerevisiae deletion strains, locus YNL183C, strain NPR1, active compounds read low 0.951 | S. cerevisiae deletion strains, locus YNL209W, strain ssb2, active compounds read low 0.995 | S. cerevisiae deletion strains, locus YNL233W, strain BNI4, active compounds read low 0.985 | S. cerevisiae deletion strains, locus YNL248C, strain rpa49, active compounds read low 0.982 | S. cerevisiae deletion strains, locus YNL250W, strain rad50, active compounds read low 0.986 | S. cerevisiae deletion strains, locus YNL271C, strain bni1, active compounds read low 0.983 | S. cerevisiae deletion strains, locus YNL298W, strain CLA4, active compounds read low 0.985 | S. cerevisiae deletion strains, locus YNL307C, strain MCK1, active compounds read low 0.992 | S. cerevisiae deletion strains, locus YNL322C, strain KRE1 (second series), active compounds read low 0.975 | S. cerevisiae deletion strains, locus YNL322C, strain KRE1, active compounds read low 0.992 | S. cerevisiae deletion strains, locus YNR049C, strain mso1, active compounds read low 0.986 | S. cerevisiae deletion strains, locus YNR052C, strain pop2, active compounds read low 0.992 | S. cerevisiae deletion strains, locus YOL006C, strain TOP1, active compounds read low 0.992 | S. cerevisiae deletion strains, locus YOL012C, strain htz1 1.51 | S. cerevisiae deletion strains, locus YOL147C, strain pex11, active compounds read low 0.979 | S. cerevisiae deletion strains, locus YOR001W, strain rrp6, active compounds read low 1.01 | S. cerevisiae deletion strains, locus YOR061W, strain CKA2, active compounds read low 0.986 | S. cerevisiae deletion strains, locus YOR069W, strain VPS5, active compounds read low 0.997 | S. cerevisiae deletion strains, locus YOR070C, strain gyp1, active compounds read low 1 | S. cerevisiae deletion strains, locus YOR080W, strain dia2, active compounds read low 0.985 | S. cerevisiae deletion strains, locus YOR083W, strain WHI5, active compounds read low 0.991 | S. cerevisiae deletion strains, locus YOR106W, strain vam3, active compounds read low 0.999 | S. cerevisiae deletion strains, locus YOR136W, strain idh2, active compounds read low 1 | S. cerevisiae deletion strains, locus YOR144C, strain elg1, active compounds read low 0.983 | S. cerevisiae deletion strains, locus YOR184W, strain ser1, active compounds read low 0.982 | S. cerevisiae deletion strains, locus YOR231W, strain MKK1, active compounds read low 0.983 | S. cerevisiae deletion strains, locus YOR265W, strain rbl2, active compounds read low 1 | S. cerevisiae deletion strains, locus YOR270C, strain vph1, active compounds read low 1 | S. cerevisiae deletion strains, locus YOR290C, strain snf2, active compounds read low 0.982 | S. cerevisiae deletion strains, locus YOR316C, strain cot1, active compounds read low 0.972 | S. cerevisiae deletion strains, locus YPL051W, strain arl3, active compounds read low 0.994 | S. cerevisiae deletion strains, locus YPL055C, strain LGE1, active compounds read low 0.997 | S. cerevisiae deletion strains, locus YPL078C, strain atp4, active compounds read low 0.99 | S. cerevisiae deletion strains, locus YPL106C, strain sse1, active compounds read low 0.967 | S. cerevisiae deletion strains, locus YPL240C, strain hsp82, active compounds read low 0.999 | S. cerevisiae deletion strains, locus YPL241C, strain CIN2, active compounds read low 0.989 | S. cerevisiae deletion strains, locus YPL256C, strain CLN2, active compounds read low 0.978 | S. cerevisiae deletion strains, locus YPR119W, strain clb2, active compounds read low 0.974 | S. cerevisiae deletion strains, locus YPR141C, strain kar3, active compounds read low 0.981 | S. cerevisiae deletion strains, locus YPR163C, strain tif3, active compounds read low 0.977 | S. cerevisiae deletion strains, locus YPR167C, strain met16, active compounds read low 0.979 | S. cerevisiae deletion strains, strain wtn01, active compounds read low 0.98 | S. cerevisiae strains, strain wild type, active compounds read low 1
